In PubChem BioAssay (NCI):
Values joined by “and” are separate entries in the source; they are usually repeats but may differ in a detail not shown here. Equal entries are not always repeated. This is part of a sample that, as a whole, favours compounds with a hit. Of some 83,000 tested, about 20% had one in any assay.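 Activity criterion: percent growth below 10, measured after cells in 96-well plates were exposed to a single compound concentration for 48 hours.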 Some compounds were tested as several samples or in several runs, with calls that do not always agree. Active and inactive are the calls of the source.

Experiments:
Experiment in all cases: NCI-60 one-dose screen, 48 h (100 = growth as untreated, 0 = no growth, -100 = all killed)
Conditions in all cases: 10 µM unless noted
NCI/ADR-RES ovarian = tested on: NCI/ADR-RES ovarian
T-47D breast = tested on: T-47D breast
BT-549 breast = tested on: BT-549 breast
SW-620 colon = tested on: SW-620 colon
MCF7 breast = tested on: MCF7 breast
HCT-116 colon = tested on: HCT-116 colon
HCC-2998 colon = tested on: HCC-2998 colon
KM12 colon = tested on: KM12 colon
MDA-MB-435 melanoma = tested on: MDA-MB-435 melanoma

Row | SMILES | growth (NCI/ADR-RES ovarian) | growth (T-47D breast) | growth (BT-549 breast) | growth (SW-620 colon) | growth (MCF7 breast) | growth (HCT-116 colon) | growth (HCC-2998 colon) | growth (KM12 colon) | growth (MDA-MB-435 melanoma)
1 | O=C1c2ccccc2C(=O)N1N1CC1c1ccccc1 (configuration not stated) | 104% (inactive) | 89.2% (inactive) | 99% (inactive) | 105% (inactive) | 84.1% (inactive) | 95.4% (inactive) | 103% (inactive) | 104% (inactive) | –
2 | Cc1cc(N(CCCl)CCCl)ccc1C=Nc1ccc(-c2csc(-c3ccccc3)n2)cc1 | 82.4% (inactive) | 57.8% (inactive) | 67.2% (inactive) | 83.1% (inactive) | 48% (inactive) | 89.8% (inactive) | 94.2% (inactive) | 89.5% (inactive) | –
3 | C#COc1cccc(Nc2ncnc3cc(NC(=O)CF)ccc23)c1 | 35.3% [6.25 µM] (inactive) | 40.9% [6.25 µM] (inactive) | 28% [6.25 µM] (inactive) | 25.8% [6.25 µM] (inactive) | 30.6% [6.25 µM] (inactive) | 19% [6.25 µM] (inactive) | 63.8% [6.25 µM] (inactive) | 28.6% [6.25 µM] (inactive) | –
4 | CC[C@H](C)[C@H]1O[C@]2(C=C[C@@H]1C)C[C@@H]1C[C@@H](C/C=C(\C)[C@@H](O[C@H]3C[C@H](OC)[C@@H](O[C@H]4C[C@H](OC)[C@@H](NC)[C@H](C)O4)[C@H](C)O3)[C@@H](C)/C=C/C=C3\CO[C@@H]4[C@H](O)C(C)=C[C@@H](C(=O)O1)[C@]34O)O2 | 0.588% (active) | -27.6% (active) | 3.48% (active) | -68.1% (active) | -85% (active) | -79% (active) | -83.9% (active) | -70.6% (active) | –
5 | O=C1NC(=O)C(=C/C=C/c2ccccc2)C(=O)N1 | -29.1% (active) | 32.2% (inactive) | 36.6% (inactive) | -76.4% (active) | 14.2% (inactive) | -78.5% (active) | 62.1% (inactive) | -40.1% (active) | –
6 | Oc1ccccc1C=NCCN=Cc1ccccc1O | 103% (inactive) | 103% (inactive) | 106% (inactive) | 100% (inactive) | 97.7% (inactive) | 94.2% (inactive) | 105% (inactive) | 104% (inactive) | –
7 | COc1ccc(C(C#N)C(C)=O)cc1 (configuration not stated) | 102% (inactive) | 104% (inactive) | 100% (inactive) | 104% (inactive) | 102% (inactive) | 105% (inactive) | – | 98.5% (inactive) | 123% (inactive)
8 | CCCC[C@H]1C(=O)O[C@H](C)[C@H](NC(=O)c2cccc(NC=O)c2O)C(=O)O[C@@H](C)[C@@H]1OC(=O)CC(C)C | 1.1% (active) | 27.9% (inactive) | 140% (inactive) | 59% (inactive) | 38.3% (inactive) | 20.8% (inactive) | 56.6% (inactive) | 41.9% (inactive) | –
9 | COc1ccn(C)c(=O)c1C#N | 102% (inactive) | 81.6% (inactive) | 103% (inactive) | 94.1% (inactive) | 93% (inactive) | 97% (inactive) | 101% (inactive) | 96.6% (inactive) | –
10 | CN1CCC2(CC1)C(C#N)C(=O)NC(=O)C2C#N (configuration not stated) | 113% (inactive) | 107% (inactive) | 103% (inactive) | 108% (inactive) | 88.6% (inactive) | 93.3% (inactive) | 112% (inactive) | 126% (inactive) | –
11 | Cc1cc2c(cc1-c1ccnc(/C=C/C(=O)O)c1)C(C)(C)CCC2(C)C | 87.8% (inactive) | 92.4% (inactive) | 64.5% (inactive) | 95.9% (inactive) | 56% (inactive) | 75.1% (inactive) | 103% (inactive) | 86.3% (inactive) | –
12 | CCCCCCCCCCCCCCCCCCn1cc[n+](C)c1 | 20.9% (inactive) and -7.98% (active) | 35.9% (inactive) and 17% (inactive) | -55.6% (active) and -55% (active) | -45.2% (active) and -38.1% (active) | -33.8% (active) and 6.12% (active) | -18.2% (active) and -51.5% (active) | -80.7% (active) and -80.9% (active) | -47.8% (active) and -61.9% (active) | –
13 | ClCc1ccc(Cl)c(Cl)c1 | 106% (inactive) | 106% (inactive) | 104% (inactive) | 97% (inactive) | 97.2% (inactive) | 96.1% (inactive) | 103% (inactive) | 104% (inactive) | –
14 | O=C(O)c1ccc(=O)[nH]c1 | 88.9% (inactive) and 102% (inactive) | 88.8% (inactive) and 89.6% (inactive) | 89.7% (inactive) | 105% (inactive) and 107% (inactive) | 126% (inactive) and 93.4% (inactive) | 103% (inactive) and 93.7% (inactive) | -49% (active) and 101% (inactive) | 103% (inactive) and 105% (inactive) | –
